Experimental data from PubChem BioAssay (NCI).
Values joined by “and” are separate entries in the source; they are usually repeats but may differ in a detail not shown here. Equal values may be shown once. Compounds without any hit were thinned out: in the full panel of roughly 79,000, 15% have a hit. Some structures have more than one record in an assay (separate samples or runs), and their calls can disagree. Active and inactive are the calls of the source. Rule as the data show it: active = growth inhibition above about 70%; inactive = the rest.

Key:
[1] = NCI Yeast Anticancer Drug Screen. Data for the rad50 strain (AID 155);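 also: 0% = growth of vehicle-only cultures of the same strain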; conditions: S. cerevisiae rad50 strain growth inhibition, stronger effect = higher value
Procedure, shortened: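 DNA repair mutant yeast, compound exposure, growth read-out; inhibition is taken relative to vehicle.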

[2] = NCI Yeast Anticancer Drug Screen. Data for the mec2-1 strain (AID 157); conditions: S. cerevisiae mec2-1 strain, stronger effect = higher value
Procedure, shortened: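 Test agents were screened against the mec2-1 yeast strain, with defined DNA repair or cell cycle alteration. Growth was scored as inhibition against vehicle-only controls.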

[3] = NCI Yeast Anticancer Drug Screen. Data for the sgs1 mgt1 strain (AID 161);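 also: 0% = growth of cultures given vehicle only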; conditions: S. cerevisiae sgs1 mgt1 strain, stronger effect = higher value
Procedure, shortened: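 Genetically altered yeast, compound exposure, growth inhibition relative to vehicle.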

[4] = NCI Yeast Anticancer Drug Screen. Data for the cln2 rad14 strain (AID 165);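 also: 0% = growth equal to vehicle treated cultures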; conditions: S. cerevisiae cln2 rad14 strain, stronger effect = higher value
Procedure, shortened: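 Growth of compound-exposed yeast (cln2 rad14 genotype) measured and expressed as inhibition relative to vehicle.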

[5] = NCI Yeast Anticancer Drug Screen. Data for the bub3 strain (AID 167); conditions: S. cerevisiae bub3 mutant strain, stronger effect = higher value
Procedure, shortened: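 In this screen, a yeast mutant lacking normal mitotic checkpoint function is challenged with compound. Relative growth versus vehicle gives the inhibition value.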

[6] = NCI Yeast Anticancer Drug Screen. Data for the mlh1 rad18 strain (AID 175); conditions: S. cerevisiae mlh1 rad18 strain growth inhibition, stronger effect = higher value
Procedure, shortened: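 In this whole-cell yeast screen, a strain with altered DNA damage repair is challenged with compound, and its growth is measured against matched vehicle-treated controls.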

[7] = at 5.0 µM (retest, dose inferred, filed as 0.5)
[8] = at 50.0 µM (retest, dose inferred, filed as 5.0)

| SMILES | growth inhibition [1, 7] | growth inhibition [1, 8] | growth inhibition ([1]; at 50.0 µM) | growth inhibition [2, 7] | growth inhibition [2, 8] | growth inhibition ([2]; at 50.0 µM) | growth inhibition [3, 7] | growth inhibition [3, 8] | growth inhibition ([3]; at 50.0 µM) | growth inhibition [4, 7] | growth inhibition [4, 8] | growth inhibition ([4]; at 50.0 µM) | growth inhibition [5, 7] | growth inhibition [5, 8] | growth inhibition ([5]; at 50.0 µM) | growth inhibition [6, 7] | growth inhibition [6, 8] | growth inhibition ([6]; at 50.0 µM) |
| --- | --- | --- | --- | --- | --- | --- | --- | --- | --- | --- | --- | --- | --- | --- | --- | --- | --- | --- |
| COc1cc(OC)c(OC)cc1/C=C/[N+](=O)[O-] | 35% (inactive) | 64% (inactive) | 85.9% (active) | 24% (inactive) | 85% (active) | 90.9% (active) | 46% (inactive) | 85% (active) | 90.8% (active) | 9% (inactive) | 39% (inactive) | 77.8% (active) | 12% (inactive) | 67% (inactive) | 94.8% (active) | 71% (active) | 91% (active) | 92% (active) |
| CS/C([S-])=N/N=C(C)C.CS/C([S-])=N/N=C(C)C.[Ni+2] | 34% (inactive) | 94% (active) | 93.8% (active) | 19% (inactive) | 96% (active) | 57% (inactive) | 28% (inactive) | 97% (active) | 83.7% (active) | 11% (inactive) | 89% (active) | -13.8% (inactive) | 72% (active) | 96% (active) | 79.8% (active) | 72% (active) | 97% (active) | 74.8% (active) |
| CCOC(=O)C1=C(C)NC(=O)NC1c1ccc(N(CCCl)CCCl)cc1Cl (centres undefined) | 6% (inactive) | 78% (active) | 38.6% (inactive) | 46% (inactive) | 59% (inactive) | 44.1% (inactive) | -3% (inactive) | 34% (inactive) | 24.9% (inactive) | -8% (inactive) | 74% (active) | -10.8% (inactive) | 13% (inactive) | 97% (active) | 92.6% (active) | 3% (inactive) | 88% (active) | 78.5% (active) |
| CC1(C)OC2OC3C(CN(CCCl)Cc4ccccc4)OC(c4ccccc4)OC3C2O1 (centres undefined) | 5% (inactive) | 18% (inactive) | 5.3% (inactive) | -26% (inactive) | -4% (inactive) | 8.75% (inactive) | -10% (inactive) | 31% (inactive) | -0.9% (inactive) | -2% (inactive) | -1% (inactive) | 33.8% (inactive) | 0% (inactive) | 23% (inactive) | -2.9% (inactive) | -23% (inactive) | 49% (inactive) | 14.2% (inactive) |
| O=P(Nc1cccc(Cl)c1)(Oc1ccccc1)N(CCCl)CCCl (centres undefined) | 40% (inactive) | 40% (inactive) | 90.2% (active) | 30% (inactive) | 30% (inactive) | 90.2% (active) | 43% (inactive) | 43% (inactive) | 92.1% (active) | 20% (inactive) | 20% (inactive) | 89.8% (active) | 26% (inactive) | 26% (inactive) | 88.7% (active) | 21% (inactive) | 21% (inactive) | 88.2% (active) |
| CC(=O)O[C@H]1CC[C@H]2[C@@H]3CCC4=CC(=O)CC[C@@H]4[C@H]3CC[C@]12C | 2% (inactive) | 93% (active) | 96.8% (active) | -1% (inactive) | 92% (active) | 93.5% (active) | -4% (inactive) | 91% (active) | 97.8% (active) | -3% (inactive) | 39% (inactive) | 14.8% (inactive) | 1% (inactive) | 84% (active) | 76.2% (active) | 0% (inactive) | 89% (active) | 97.3% (active) |
| CCC[CH2][Sn]([CH2]CCC)([CH2]CCC)[O]C(=O)C[N+](C)(C)c1cc[c]([Hg][c]2ccc(N(C)C)cc2)cc1 | 99% (active) | 99% (active) | 98.6% (active) and 97.8% (active) | 100% (active) | 100% (active) and 99% (active) | 99.5% (active) | 100% (active) | 98% (active) and 99% (active) | 99.1% (active) and 99.2% (active) | 99% (active) | 99% (active) | 98.4% (active) and 98.9% (active) | 99% (active) | 99% (active) | 98.8% (active) and 99.1% (active) | 99% (active) | 99% (active) | 99% (active) and 99.2% (active) |
| CCC[CH2][Sn][Cl] | 99% (active) | 98% (active) | 98.2% (active) | 100% (active) | 98% (active) | 98.7% (active) | 99% (active) | 99% (active) | 98.8% (active) | 99% (active) | 98% (active) | 97.7% (active) | 99% (active) | 97% (active) | 98.1% (active) | 99% (active) | 98% (active) | 97.4% (active) |
| CCCCCCC1CC2(Cl)C(Cl)=C(Cl)C1(Cl)C2(Cl)Cl (centres undefined) | 32% (inactive) | 99% (active) | 99.7% (active) | 34% (inactive) | 100% (active) | 99.8% (active) | 53% (inactive) | 99% (active) | 99.8% (active) | 19% (inactive) | 99% (active) | 99.6% (active) | 20% (inactive) | 99% (active) | 99.7% (active) | 54% (inactive) | 99% (active) | 99.5% (active) |
| CCCC[CH2][Sn]([CH2]CCCC)[CH2]CCCC.CCCC[CH2][Sn]([CH2]CCCC)[CH2]CCCC | 78% (active) | 99% (active) | 99.2% (active) | 61% (inactive) | 100% (active) | 99.5% (active) | 67% (inactive) | 100% (active) | 99.5% (active) | 8% (inactive) | 99% (active) | 98.8% (active) | 20% (inactive) | 100% (active) | 98.8% (active) | 46% (inactive) | 100% (active) | 99.1% (active) |
| CC(C)C(=O)CP(=O)(O)O | -10% (inactive) | 6% (inactive) | -18.1% (inactive) | 8% (inactive) | -2% (inactive) | -22.6% (inactive) | -9% (inactive) | -4% (inactive) | -30.5% (inactive) | -31% (inactive) | -13% (inactive) | 70.2% (active) | 7% (inactive) | 4% (inactive) | -21.6% (inactive) | 7% (inactive) | 9% (inactive) | -7.2% (inactive) |
| CC(=O)OC1CCC2(C)C(CCC3C4=CCC(C5=CC(=O)OC5)C4(C)CCC32)C1 (centres undefined) | 3% (inactive) | -33% (inactive) | 82.8% (active) | -1% (inactive) | 14% (inactive) | 81.8% (active) | 5% (inactive) | 55% (inactive) | 91.3% (active) | 12% (inactive) | 11% (inactive) | 65.3% (inactive) | 0% (inactive) | 4% (inactive) | 67.5% (inactive) | 3% (inactive) | -8% (inactive) | 77.8% (active) |
| FC1(F)C(Cl)=[C]([Hg][C]2=C(Cl)C(F)(F)C(F)(F)C(F)(F)C2(F)F)C(F)(F)C(F)(F)C1(F)F | 45% (inactive) | 98% (active) | 98.6% (active) | 66% (inactive) | 99% (active) | 51.1% (inactive) | 58% (inactive) | 99% (active) | 99.7% (active) | 57% (inactive) | 99% (active) | 19.9% (inactive) | 69% (inactive) | 99% (active) | 75% (active) | 57% (inactive) | 99% (active) | 50.6% (inactive) |
| CC(=O)[O-].CC(=O)[O-].O=C(N/N=C/c1cc(Cl)cc(Cl)c1[OH2+])c1ccncc1.[Mn+2] | 24% (inactive) | 96% (active) | 97.8% (active) | 40% (inactive) | 98% (active) | 97.2% (active) | 40% (inactive) | 92% (active) | 98% (active) | 1% (inactive) | 95% (active) | 97% (active) | 11% (inactive) | 96% (active) | 97.5% (active) | 3% (inactive) | 95% (active) | 98.2% (active) |
| Cc1ccc(P(=O)(c2ccc(C)cc2)c2ccc(C)cc2)cc1.Cc1ccc(P(=O)(c2ccc(C)cc2)c2ccc(C)cc2)cc1.[Cl][Sn]([Cl])([Cl])[Cl] | 4% (inactive) | 1% (inactive) | -9.9% (inactive) | 0% (inactive) | 1% (inactive) | 0.85% (inactive) | 2% (inactive) | 6% (inactive) | 42.6% (inactive) | 4% (inactive) | 8% (inactive) | 4.1% (inactive) | 13% (inactive) | 72% (active) | 76.2% (active) | 3% (inactive) | 1% (inactive) | 38% (inactive) |
| CC12CCC3C(CCC4CC(N5CCCCC5)=CCC43C)C1CCC2O (centres undefined) | -3% (inactive) | 98% (active) | 48.5% (inactive) | -12% (inactive) | 97% (active) | 89.4% (active) | 5% (inactive) | 99% (active) | 47.1% (inactive) | 5% (inactive) | 98% (active) | 73% (active) | -8% (inactive) | 98% (active) | 84.5% (active) | -3% (inactive) | 98% (active) | 98.5% (active) |
| CC(C)=[CH][Sb]([Br])([CH]=C(C)C)([CH]=C(C)C)[c]1ccccc1 | -9% (inactive) | 8% (inactive) | 56.5% (inactive) | -14% (inactive) | 27% (inactive) | 45.8% (inactive) | -14% (inactive) | 16% (inactive) | 32.5% (inactive) | -19% (inactive) | 6% (inactive) | -11.8% (inactive) | -3% (inactive) | 22% (inactive) | 64.9% (inactive) | -11% (inactive) | 10% (inactive) | 40.5% (inactive) |
| CC1CCC2(NC1)OC1CC3C4CC=C5CC(O)CCC5(C)C4CCC3(C)C1C2C (centres undefined) | 78% (active) and -4% (inactive) | 98% (active) and 99% (active) | 90.8% (active) and 98.2% (active) | 56% (inactive) and 13% (inactive) | 99% (active) and 98% (active) | 93% (active) and 99.3% (active) | 92% (active) and -3% (inactive) | 99% (active) | 91.8% (active) and 99% (active) | 72% (active) and -17% (inactive) | 99% (active) and 98% (active) | 87.5% (active) and 98.5% (active) | 93% (active) and 39% (inactive) | 99% (active) | 90.2% (active) and 99.1% (active) | 77% (active) and 4% (inactive) | 98% (active) and 99% (active) | 89% (active) and 98.8% (active) |
